The results in this text go back to PubChem BioAssay AID454 (Sanford-Burnham Center for Chemical Genomics, 2006).

Out of some 10,000 compounds screened, about 25 (0.2%) were called active. This is one part of a sample in which actives are shown more often than they occur.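 How the source made its calls: active means compound among top-ranked inhibitors of TNF-induced VCAM-1 adhesion protein staining, with the hit upheld by image or statistical review; inactive means the rest, including hits rejected on review.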

The experiment in a line: inhibitors of TNFa-induced VCAM-1 surface display, cell-based, plate reader, pooled HUVEC, TNFa stimulus (AID 454). The note with it: HUVEC TNFa-induced VCAM-1 surface immunofluorescence; stronger effect = higher value,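 compound tested at 5 µM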.
For `O=C(Nc1ccc2c(c1)OCCO2)C1CCCN1S(=O)(=O)c1cccc2cccnc12` (configuration not stated), the inhibition (as a rule, the relative decrease from the control value, in per cent) was “inactive”.

Consider `Cc1ccc(S(=O)(=O)N2CCCC2)cc1S(=O)(=O)N1CCCC1`, for which the inhibition entry was “inactive”.

For `CN1C(=O)C(CC(=O)N2CCN(C(c3ccccc3)c3ccccc3)CC2)N(C)C1=O` (configuration not stated), the inhibition result was “inactive”.

Regarding `CCOC(=O)CSc1nc2cccnc2n1-c1ccc(F)cc1`, the inhibition result is “inactive”.

Regarding `O=C(Nc1ccc(-c2noc(-c3cccs3)n2)cc1)c1cccnc1`, the inhibition result is “inactive”.

On to `CCOC(=O)CS(=O)(=O)c1nc(-c2ccccc2)cc(C(F)(F)F)n1`, for which the inhibition entry is “inactive”.

As for `COc1ccc(C2=Nn3c(nnc3-c3ccccc3)SC2)cc1OC`, the inhibition entry is “inactive”.

With `O=C(Cn1cc2c(n1)CCCCC2)N1CCc2ccccc21`, the inhibition result is “inactive”.

For `CCc1nnc2c3cnn(-c4ccccc4)c3ncn12`, the inhibition result was “inactive”.

On to `Nc1nc(N2CCCCC2)nc(N(c2ccccc2)c2ccccc2)n1`, for which the inhibition entry was “inactive”.

Consider `Clc1ccc(OCc2nnc(SCCN3CCCCC3)n2Cc2ccco2)cc1`, for which the inhibition is 82.9% (active).

On to `CCOC(=O)c1cccc(NC(=O)CSc2nc3cccnc3n2C)c1`, for which the inhibition result was “inactive”.

For the molecule `CCCn1c(NC(=O)C2COc3ccccc3O2)nc2ccccc21` (configuration not stated), the inhibition result was “inactive”.

As for `O=C(COC(=O)c1ccco1)NCc1cccs1`, the inhibition entry was “inactive”.

Consider `Cc1cc(-n2c(C)cc(C(=O)CSc3nnnn3-c3ccc(Cl)cc3)c2C)no1`, for which the inhibition result was “inactive”.

On to `CCOC(=O)c1cnc(-n2nc(C)cc2C)nc1N1CC(C)OC(C)C1` (configuration not stated), for which the inhibition entry is “inactive”.

On to `Cc1nnc(SCC(=O)NCc2ccccc2)s1`, for which the inhibition entry is “inactive”.

Regarding `CS(=O)(=O)N1CCCC(C(=O)NCc2ccccc2Cl)C1` (configuration not stated), the inhibition entry was “inactive”.

Regarding `O=C(c1ccco1)N1CCN(c2cccc(Cl)c2)CC1`, the inhibition entry was “inactive”.

Consider `Cc1cc(NC(=O)CSc2nnc(COc3cccc(C)c3C)n2Cc2ccco2)no1`, for which the inhibition entry was “inactive”.

Regarding `CCCC(=O)Nc1cccc(NC(=O)CN2CCN(c3ccccc3OC)CC2)c1`, the inhibition result is “inactive”.

As for `CCOC(=O)c1[nH]c2ccc(C)cc2c1NC(=O)CN1CCCCC1`, the inhibition result was “inactive”.

With `Cn1c(=O)cc(OCCCC(=O)Nc2ccc3c(c2)OCCO3)c2ccccc21`, the inhibition entry is “inactive”.

As to `CCc1oc2ccccc2c1C(=O)c1cc(Br)c(O)c(Br)c1`, the inhibition entry was “inactive”.

With `COc1cccc(-c2nc(CS(=O)(=O)CC(=O)N3CCN(c4ccccn4)CC3)c(C)o2)c1`, the inhibition result was “inactive”.

As to `Cc1cc(C)nc(NS(=O)(=O)c2ccc(NC(=O)Cn3c(=O)oc4ccccc43)cc2)n1`, the inhibition result is “inactive”.

Consider `O=C(CN(c1ccc(F)cc1)S(=O)(=O)c1ccc2c(c1)OCCO2)Nc1cccnc1`, for which the inhibition result is “inactive”.

Consider `CCCCNC(=O)OC(C)CNC(=O)Oc1cccc(C)c1` (configuration not stated), for which the inhibition entry is “inactive”.

Take `Cn1c(SCc2cccc3ccccc23)nnc1-c1ccco1`: the inhibition result was “inactive”.

As for `Cn1c(-c2ccccc2)cc(=O)c2ccccc21`, the inhibition entry was “inactive”.

`COc1cccc(OCCn2ccnc2)c1`: the inhibition entry was “inactive”.

In the case of `CCOC(=O)C1CCN(c2c(NC3CCCc4ccccc43)c(=O)c2=O)CC1` (configuration not stated), the inhibition entry was “inactive”.

For `CCOC(=O)N1CCN(C(=O)COc2cc(=O)n(C)c3ccccc23)CC1`, the inhibition entry was “inactive”.

With `CCOC(=O)C(C(C)=O)c1nc(C)nc2c1nnn2Cc1ccccc1Cl` (configuration not stated), the inhibition result was “inactive”.

On to `COC(=O)C1=C(C)NC(=O)C1(NC(=O)c1cccnc1)C(F)(F)F` (configuration not stated), for which the inhibition entry was “inactive”.

Regarding `O=C(Nc1sccc1C(=O)NCc1ccco1)c1cccnc1`, the inhibition result is “inactive”.

Regarding `O=C(O)/C=C/c1ccc(O)c(O)c1`, the inhibition entry is “inactive”.

Regarding `CS(=O)(=O)c1ncc(Cl)c(C(=O)Nc2ccc(N3CCOCC3)cc2)n1`, the inhibition is 97.8% (active).

In the case of `O=C(Cn1cnc2ccccc2c1=O)NCCC(=O)N1CCN(c2ccccc2)CC1`, the inhibition entry is “inactive”.

Regarding `Clc1ccc(C2=Nn3c(nnc3-c3n[nH]c4c3CCC4)SC2)cc1Cl`, the inhibition was 106% (active).

With `COc1ccc(C(=O)N2CCN(c3nc4cc(C)ccc4cc3C#N)CC2)c(OC)c1`, the inhibition entry was “inactive”.

Regarding `Cc1ccccc1-c1nc(CN2CCC(C(=O)NCc3cccnc3)CC2)c(C)o1`, the inhibition entry was “inactive”.

Turning to `O=C1c2ccccc2C(Nc2ccc(F)c(Cl)c2)N1Cc1ccco1` (configuration not stated), the inhibition entry is “inactive”.

For the molecule `COc1ccc2nc(CC(C)(C)CC(=O)O)c[n+]([O-])c2c1`, the inhibition entry is “inactive”.

With `COc1ccc(C(=O)Cn2c(N3CCCCC3)nc3c2c(=O)n(C)c(=O)n3C)cc1OC`, the inhibition result was “inactive”.

With `CCOC(=O)c1ccccc1NC1CC(=O)N(c2ccccc2C)C1=O` (configuration not stated), the inhibition entry was “inactive”.

Take `CC(=O)N1CCN(S(=O)(=O)c2cccc(C(=O)Nc3ccc4c(c3)CCC4)c2)CC1`: the inhibition entry was “inactive”.

Turning to `Cn1c(=O)c2c(nc(NCCCO)n2CCc2ccccc2)n(C)c1=O`, the inhibition entry is “inactive”.

On to `CCC1CCCCN1S(=O)(=O)c1ccc(C(=O)Nc2nnc(-c3ccccc3Cl)o2)cc1` (configuration not stated), for which the inhibition entry was “inactive”.

On to `CCC(C)(C(=O)NC1CCCCC1)N(Cc1ccco1)C(=O)c1cnccn1` (configuration not stated), for which the inhibition entry was “inactive”.

Regarding `O=C(NC1CC1)c1cccc(Nc2ccc(-c3ccc4c(c3)OCCO4)nn2)c1`, the inhibition entry is “inactive”.

Take `OC1(c2cccc(C(F)(F)F)c2)CCNCC1`: the inhibition result was “inactive”.

`C#CCNc1c(C)c(C)nc2ncnn12`: the inhibition entry was “inactive”.

For `CCOc1cc(C2Nc3ccccc3C(=O)N2c2ccccc2OC)ccc1O` (configuration not stated), the inhibition result is “inactive”.

As for `CCOC(=O)c1ccc(NC(=O)CSCc2ccco2)cc1`, the inhibition entry was “inactive”.

Consider `N/C(Cn1nnc(-c2ccccc2)n1)=N\O`, for which the inhibition result is “inactive”.

As to `O=C(Cn1nc(-c2ccc(Cl)cc2)ccc1=O)NCCCN1CCN(Cc2ccccc2)CC1`, the inhibition entry is “inactive”.

`COc1ccccc1NC(=O)CSc1nnc(-c2ccncc2)n1CC1CCCO1` (configuration not stated): the inhibition entry is “inactive”.

For `Cn1c(=O)cc(OCCCC(=O)N2CCCCC2)c2ccccc21`, the inhibition was 101% (active).

`CCOc1ccccc1N1CCN(c2nc3ccccc3nc2C(C#N)C(=O)OC)CC1` (configuration not stated): the inhibition entry is “inactive”.

Regarding `COc1ccccc1Nc1nc(N)nc(CN2CCN(c3ccccc3F)CC2)n1`, the inhibition result was “inactive”.

In the case of `COC(=O)c1ccc(CSc2nc3c(cnn3-c3ccc(F)cc3)c(=O)[nH]2)o1`, the inhibition entry is “inactive”.

On to `O=C(NCC1CCCO1)c1ccc(C(=O)NCC2CCCO2)cc1` (configuration not stated), for which the inhibition entry was “inactive”.

As for `COc1ccc(-c2cc(C(F)(F)F)nc(SCCC(=O)N3CCOCC3)n2)cc1`, the inhibition entry is “inactive”.

Turning to `CC1=C(C(N)=O)C(c2ccc(Cl)cc2Cl)n2ncnc2N1` (configuration not stated), the inhibition result was “inactive”.

Turning to `Cc1cnc(C(=O)Nc2ccc(N3CCOCC3)cc2)cn1`, the inhibition entry was “inactive”.

On to `CS(=O)(=O)N1CCc2cc(C(=O)N3CCCCC3)ccc21`, for which the inhibition result is “inactive”.

As for `COc1ccc(C2CC(c3ccc(Cl)cc3Cl)n3nc(N)nc3N2)cc1` (configuration not stated), the inhibition result was “inactive”.

Take `O=C1CC(N2CCOCC2)C(=O)N1c1ccccc1Cl` (configuration not stated): the inhibition result was “inactive”.

For `Cc1ccc(C)c2[nH]c(=O)c(CCNC(=O)c3ccc(S(=O)(=O)N(C)C)cc3)cc12`, the inhibition result is “inactive”.

Take `Cc1nc(-c2ccccc2)sc1C(N)=O`: the inhibition result is “inactive”.

For the molecule `CC(Oc1ccc(Cl)cc1Cl)c1nc(-c2ccc(NC(=O)c3cccnc3)cc2)no1` (configuration not stated), the inhibition is 72% (active).

Consider `Cc1ccc2nc(C3CCN(CC(=O)N4CCCCCC4)CC3)[nH]c2c1`, for which the inhibition entry was “inactive”.

For the molecule `CCCc1cc(Nc2cccc(OC)c2)n2ncnc2n1`, the inhibition result was “inactive”.

For `COc1cc(C2Nc3cccc4cccc(c34)N2)cc(OC)c1O`, the inhibition was 73.4% (active).

Take `O=c1nc(N2CCCC2)nc(Nc2ccccc2)[nH]1`: the inhibition entry is “inactive”.

In the case of `Cc1nc2sc3c(c2c(=O)o1)CCC3`, the inhibition result is “inactive”.

In the case of `CCOC(=O)c1ccc(N=c2sc(C(=O)OC)cc(=O)n2Cc2ccco2)cc1`, the inhibition was 95.5% (active).

On to `CCN(CC)C(=O)c1ccc(O)c(OC)c1`, for which the inhibition entry was “inactive”.

For `O=C(CN(c1ccc(F)cc1)S(=O)(=O)c1ccc2c(c1)OCCO2)Nc1ccc2c(c1)OCO2`, the inhibition entry is “inactive”.

Regarding `COCC(C)NC(=O)CCS(=O)(=O)c1nc(-c2ccc(OC)cc2)cc(C(F)(F)F)n1` (configuration not stated), the inhibition was 91.4% (active).

In the case of `C/C(NC1CCCC1)=C(/C#N)C(N)=O`, the inhibition result was “inactive”.

With `Cc1c(C)c2ccc(OC3CCCCC3=O)cc2oc1=O` (configuration not stated), the inhibition result was “inactive”.

Take `CCOc1ccc(NC(=O)CN2CCN(CC(=O)c3ccc(OCC)cc3)CC2)cc1`: the inhibition result was “inactive”.

Regarding `C/C(=C\c1cc(C(=O)O)c(C)o1)CO`, the inhibition result was “inactive”.

Regarding `CCN(CC(=O)Nc1ccc2c(c1)CCC2)Cc1nc2ccccc2c(=O)[nH]1`, the inhibition entry is “inactive”.

As to `CCOc1cccc(Oc2ccc(C(F)(F)F)cn2)c1`, the inhibition entry was “inactive”.

For the molecule `O=C(CN(Cc1ccc(F)cc1)C(=O)Cn1nnc2ccccc21)NCC1CCCO1` (configuration not stated), the inhibition result is “inactive”.

Regarding `Oc1ccc(Nc2nc(-c3ccc(O)cc3)cs2)cc1`, the inhibition was 106% (active).

As for `S=C(NCC1CCCO1)n1nnc2ccccc21` (configuration not stated), the inhibition is 104% (active).

On to `CC1CCCN(S(=O)(=O)c2ccc(C(=O)Nc3nnc(-c4ccccc4Cl)o3)cc2)C1` (configuration not stated), for which the inhibition is 77.1% (active).

For `Oc1c(C(c2ccccc2)N2CCc3ccccc3C2)sc2ncnn12` (configuration not stated), the inhibition result was “inactive”.

`C=C(Cl)COc1ccc2c(C)cc(=O)oc2c1`: the inhibition entry was “inactive”.

Regarding `COc1ccc(CNc2oc(-c3cccc4ccccc34)nc2C#N)cc1`, the inhibition entry is “inactive”.

As to `Cc1cccc(NC(=O)c2cc(NC(=O)c3ccco3)ccc2N2CCCCC2)c1`, the inhibition result is “inactive”.

In the case of `S=c1[nH]nc(-c2ccco2)n1-c1cccc2ccccc12`, the inhibition entry is “inactive”.

As to `COc1ccc(S(=O)(=O)N2CN(Cc3ccco3)c3nc4ccccc4nc32)cc1`, the inhibition entry was “inactive”.

`Cc1nnc(SC(=O)N2c3ccccc3Sc3ccccc32)s1`: the inhibition was 92.2% (active).

In the case of `CCNC(=O)C1CC(=O)N(Cc2ccc3c(c2)OCO3)C(=Nc2ccc(OCC)cc2)S1` (configuration not stated), the inhibition entry was “inactive”.

For the molecule `CCCCc1oc2ccccc2c1C(=O)c1cc(I)c(OCCN(CC)CC)c(I)c1`, the inhibition is 85.9% (active).

In the case of `CCC(C)NC(=O)CC1Oc2ccc(C)cc2NC1=O` (configuration not stated), the inhibition result is “inactive”.

`CCN1CCN(Cc2ccc(NC(=O)Nc3ccc(SC)cc3)cc2)CC1`: the inhibition entry is “inactive”.

On to `CCOC(=O)c1[nH]c(C)c(C(=O)Nc2ccc(C)c(Cl)c2)c1C`, for which the inhibition result is “inactive”.

Consider `CCOC(=O)c1ccccc1NC(=O)c1ccc2c(=O)n3c(nc2c1)CCCCC3`, for which the inhibition result is “inactive”.

As to `O=S1(=O)C=C(Sc2nnc(-c3ccccc3)o2)c2ccccc21`, the inhibition result was “inactive”.

On to `CCc1ccc2[nH]c(=O)c(C(c3nnnn3CC3CCCO3)N3CCCc4ccccc43)cc2c1` (configuration not stated), for which the inhibition is 93.2% (active).

Regarding `Cc1nnc(SCCn2c(N3CC(C)CC(C)C3)nc3c2c(=O)n(C)c(=O)n3C)s1` (configuration not stated), the inhibition entry was “inactive”.
